Source: the supplement of paper PMC6555819

Assays:
Experiment in all cases: PBM binding z-score (relative to random genomic background probes); higher = stronger binding; sequences stand for … in GC…GCGATTGACAGCGTAGAATGAAGG
[1] = tested on: FXR:RXRa (NR concentration 270 nM, RXRa partner concentration 90 nM)
Method in brief: (§1)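 Each nuclear receptor dimer, without ligand, was incubated for 1 h on custom Agilent 4×180K protein-binding microarrays. Binding was detected with antibodies against each partner (one per run), and scanned fluorescence was regression-normalized. The binding z-scores are referenced to random human genomic background probes.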

[2] = tested on: LXRa:RXRa (NR concentration 270 nM, RXRa partner concentration 90 nM)
Method in brief: as §1

[3] = tested on: LXRa homodimer (NR concentration 270 nM)
Method in brief: as §1

[4] = tested on: LXRb:RXRa (NR concentration 270 nM, RXRa partner concentration 90 nM)
Method in brief: as §1

[5] = tested on: LXRb homodimer (NR concentration 270 nM)
Method in brief: as §1

[6] = tested on: PPARg:RXRa (NR concentration 180 nM, RXRa partner concentration 90 nM)
Method in brief: as §1

[7] = tested on: PPARg:RXRa 270nM:90nM, anti-RXR (NR concentration 270 nM, RXRa partner concentration 90 nM)
Method in brief: as §1

[8] = tested on: PPARg:RXRa 30nM:10nM, anti-RXR (NR concentration 30 nM, RXRa partner concentration 10 nM)
Method in brief: as §1

[9] = tested on: PPARg:RXRa 90nM:30nM, anti-RXR (NR concentration 90 nM, RXRa partner concentration 30 nM)
Method in brief: as §1

[10] = tested on: PPARg:RXRa DBDmut IVT, anti-RXR (DBD mutation: RXRa K156A/R161A, NR concentration 270 nM, RXRa partner concentration 90 nM)
Method in brief: as §1

[11] = tested on: PPARg:RXRa IVT, anti-PPARg (NR concentration 270 nM, RXRa partner concentration 90 nM)
Method in brief: as §1

[12] = tested on: PPARg DBDmut:RXRa IVT, anti-PPARg (DBD mutation: PPARg1 K132A/R137A, NR concentration 270 nM, RXRa partner concentration 90 nM)
Method in brief: as §1

[13] = tested on: PPARg DBDmut IVT, anti-PPARg (DBD mutation: PPARg1 K132A/R137A, NR concentration 270 nM)
Method in brief: as §1

[14] = tested on: PPARg homodimer (NR concentration 180 nM)
Method in brief: as §1

[15] = tested on: PXR:RXRa (NR concentration 270 nM, RXRa partner concentration 90 nM)
Method in brief: as §1

[16] = tested on: PXR homodimer (NR concentration 270 nM)
Method in brief: as §1

[17] = tested on: RARa:RXR (NR concentration 270 nM, RXRa partner concentration 90 nM)
Method in brief: as §1

[18] = tested on: RARa homodimer (NR concentration 270 nM)
Method in brief: as §1

[19] = tested on: RARb:RXRa (NR concentration 270 nM, RXRa partner concentration 90 nM)
Method in brief: as §1

Row | Sequence | PBM binding z-score [1] | PBM binding z-score [2] | PBM binding z-score [3] | PBM binding z-score [4] | PBM binding z-score [5] | PBM binding z-score [6] | PBM binding z-score [7] | PBM binding z-score [8] | PBM binding z-score [9] | PBM binding z-score [10] | PBM binding z-score [11] | PBM binding z-score [12] | PBM binding z-score [13] | PBM binding z-score [14] | PBM binding z-score [15] | PBM binding z-score [16] | PBM binding z-score [17] | PBM binding z-score [18] | PBM binding z-score [19]
1 | CAAACTAGGTCACGAAAGGTCAAATTCGAATGAC | 7.71 | 8.3 | 8.38 | 7.56 | 3.75 | 10.6 | 8.52 | 7.21 | 8.47 | 8.4 | 9.14 | 3.89 | 2.38 | 4.71 | 7.07 | 2.34 | 7.31 | 2.58 | 6
2 | AAATGTAGGTTAAGGGTCATTCAGGTTGGTTCGC | 5.31 | 4.71 | 3.07 | 4.53 | 1.39 | 11.7 | 9.63 | 10.5 | 10.8 | 8.02 | 8.07 | 2.18 | 2.05 | 3.58 | 5.32 | 2.61 | 5.42 | 2.02 | 3.7
3 | CCTACTGGGCCATTCAGAGGTCATTGTTCATATG | 2.55 | 4.4 | 6.96 | 3.77 | 0.5 | 1.98 | 3.18 | 0.535 | 2.16 | 4.55 | 4.17 | 0.178 | -0.495 | 2.5 | 4.71 | 2.33 | 4.2 | 0.216 | 2.97
4 | AGTCAAAGTTCAGCACGAGGTAACGTAAAGCACG | 4.45 | 4.19 | 1.47 | 2.23 | 0.567 | 4.88 | 5.1 | 2.2 | 4.2 | -0.116 | 2.28 | 0.538 | 0.124 | 1.92 | 3.35 | 1.01 | 3.13 | 1.12 | 4.66
5 | CCTAGCAGACCAATCTGGGTCACTCAAGGCTTGA | 0.219 | 0.374 | -0.629 | 0.514 | -1.09 | 1.8 | 2.09 | 0.195 | 1.21 | 4.01 | 4.87 | 0.573 | -0.876 | 0.484 | 0.638 | -0.509 | 1.57 | -0.18 | 0.96
6 | GGAACGAGCGCAAAGTTGATAGCATCTGTCGACG | -0.856 | -0.827 | -0.68 | -1.1 | -1.22 | 1.51 | 3.31 | 0.951 | 2.9 | -0.42 | -0.495 | -0.634 | -1.33 | -1.01 | -0.773 | -0.719 | -0.723 | -0.818 | -0.372
7 | GCTGCTCGGTCAACTGATGGTCAGCTAAAGCTCG | 0.704 | 0.751 | 0.0425 | -0.248 | -0.201 | -0.584 | -0.239 | -0.686 | -0.163 | 0.634 | -0.00578 | -0.981 | -0.237 | -0.156 | -0.105 | -0.492 | 0.225 | -0.934 | 2.87
8 | TCTAGTTGGTCAAAGGCCACACACTCGAAATGCG | 0.691 | 0.811 | 0.139 | 0.867 | -0.181 | 6.54 | 7.01 | 6.34 | 7.68 | 2.18 | 3.17 | 0.393 | 0.329 | 1.01 | 0.772 | 0.0843 | 1.28 | 0.063 | 1.95
9 | GCTGCTAGGTCAACTGATGGTCAGCTAGAGCTCG | 3.85 | 2.95 | 0.128 | 1.85 | 0.313 | 2.7 | 2.98 | 0.27 | 2.01 | 4.87 | 3.91 | -0.00234 | 0.522 | 0.71 | 1.55 | -0.557 | 2.21 | 0.274 | 4.28
10 | CCAGACAGGTGAAAGGTAACTCACTCTGGTACGC | 1.02 | 0.665 | -0.00301 | 0.938 | -0.466 | 6.03 | 6.05 | 4.21 | 6.66 | 2.36 | 3.27 | -0.16 | 0.145 | 1.28 | 0.983 | 0.186 | 1.84 | 0.159 | 1.26
11 | TCTAGTTGGTCAAAGGTCTCACACTCGAAATGCG | 1.27 | 1.49 | 0.269 | 1.57 | 0.449 | 7.81 | 7.33 | 6.65 | 8.53 | 3.11 | 3.77 | 1.08 | 1.78 | 2.48 | 1.34 | 0.942 | 1.89 | 1.17 | 1.88
12 | CAAACTAGGTCACCGTAAGGTCAAAGTCCGCATG | 6.58 | 6.1 | 5.47 | 5.55 | 1.46 | 9.41 | 7.89 | 5.84 | 7.64 | 8.08 | 9.03 | 2.73 | 1.86 | 6.09 | 6.21 | 2.62 | 7.31 | 1.95 | 5.57
13 | CAATCTAGGTCAAAGGTCAAAGTCGAGCCAACCA | 8.46 | 7.47 | 6.51 | 7.41 | 3.28 | 14 | 11.2 | 12.9 | 13.1 | 8.91 | 9.32 | 3.79 | 6.44 | 3.41 | 6.92 | 1.82 | 8.3 | 1.8 | 5.89
14 | AGACAAAGTTCAGGACGAGGTAACGTAAAGCACG | 4.35 | 3.92 | 0.814 | 1.95 | -0.0251 | 2.53 | 2.93 | 1 | 1.97 | -0.362 | 0.619 | 0.472 | 0.977 | 1.38 | 3.02 | 0.806 | 3.06 | 0.776 | 4.18
15 | TAGCCTAGGTCATTGTGCCAGTATAGTACGCATC | 4.04 | 3.2 | 1.08 | 2.51 | 0.948 | 2.89 | 2.79 | 0.475 | 2.19 | 2.37 | 3.23 | -0.0725 | 0.703 | 0.97 | 1.47 | 0.0622 | 1.89 | -0.0989 | 3.44
